# Source: PubChem BioAssay (ICCB-Longwood Screening Facility, Harvard Medical School)
# In the library only some 0.52% were active in any assay of this set; here they are far more common.
# Sa growth inh: S. aureus growth inhibition | S. aureus RN4220 growth, OD600, 20 h, 42 °C; hits give low values | relative growth, % (concentration not given with the values) | actives 0.53% (n = 170,000);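 active = relative growth at most 50% at the other temperature and 20+ points below 30 °C, or under 10% at both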
# Sa helicase inh: blocks Staphylococcus aureus DNA helicase; purified S. aureus helicase, fluorescence unwinding assay; inhibition, % (test concentration not listed); actives 0.05% (n = 120,000); AID 485395; in the data active = inhibition above about 25%, passing the limit was not always enough;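 also: 0% = mean of negative control wells and 100% = mean of positive control wells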
# Numbers without * were called inactive; . = not tested or not shown; ! = not active in a repeat.
SMILES,Sa growth inh,Sa helicase inh
CCOC(=O)c1c(CN2CCOCC2)n(C)c2cc(Br)c(OC(C)=O)cc12,93.5,-3.0
CCOC(=O)c1c(N)sc(SC#N)c1-c1ccccc1,4.9*,21.0
O=C(O)CSc1nnc(NC2CCCCC2)s1,77.3,5.0
CCC(=O)N1CCc2cc(Br)cc(S(=O)(=O)N3CCN(c4ccc(OC)cc4)CC3)c21,106.2,8.0
COc1ccc(-n2cc(C(=O)NCC3Cc4ccccc4O3)nn2)cc1 (centres undefined),79.0,-23.0
COc1ccc(N2C(=O)CCC(C(=O)O)C2c2ccccc2)cc1 (centres undefined),98.0,-18.0
O=C(O)C1CSC(c2cccs2)=N1 (centres undefined),85.4,5.0
O=c1oc2ccc(Cl)cc2c(=O)n1-c1cccc(C(F)(F)F)c1,-0.7*,7.0
COC(=O)c1ccc(COC(=O)c2cc(-c3ccco3)nc3ccccc23)cc1,71.0,8.0
O=C(Nc1ncnc2sccc12)C1CCCCC1,4.5*,8.0
Cc1onc(-c2ccccc2)c1C(=O)N[C@@H]1C(=O)N2[C@@H]1SC(C)(C)[C@@H]2C(=O)O,-1.3*,.
CN1C(=O)/C(=C2\SC(N3CCCCCC3)=NC2=O)c2ccccc21,111.1,43.0*
Cc1cccc(NC(=O)C(CC(C)C)NS(=O)(=O)c2ccc3c(c2)oc(=O)n3C)c1 (centres undefined),113.5,2.0
CCN1CCN(c2ccc(N3CCN(C(=O)c4ccc(C(F)(F)F)cc4)CC3)nn2)CC1,88.5,16.0
COc1ccc(N2CCN(c3cc(O)c4ccccc4c3O)CC2)cc1,.,-8.0
C=CCN(Cc1nc(-c2ccccc2)no1)S(=O)(=O)c1ccccc1,104.3,-15.0
CCN1CCCC1CNC(=O)Nc1ccc(Cl)c(Cl)c1 (centres undefined),0.6*,10.0
Cc1oc2c(c1C(=O)NC1CCCCC1)C(=O)c1ccccc1C2=O,8.8*,-2.0
CN(C)[C@@H]1C(=O)C(C(=O)NCN2CCCC2)=C(O)[C@@]2(O)C(=O)C3=C(O)c4c(O)cccc4[C@@](C)(O)[C@H]3C[C@@H]12,12.5,.
CCN1CCN(CCNC(=O)c2cc(-c3ccccc3)c(N3CCOCC3)s2)CC1,91.8,-12.0
O=C1NCC(O)=C1/C=N/Nc1ccccc1,86.2,-13.0
O=c1[nH]c(=O)c2nc3cc(C(F)(F)F)ccc3nc2[nH]1,2.5*,-98.0
Cc1nnc(NC(=O)CSc2nccn2-c2ccccc2)s1,.,2.0
CCN(CC)C(=O)CSc1nc(N)c2c3c(sc2n1)COC(C)(CC)C3 (centres undefined),94.6,5.0
CC(C)CNC(=O)c1ccccc1S(=O)(=O)N1CCCCC1,49.2*,12.0
SMILES,Sa growth inh,Sa helicase inh
O=S(=O)(Nc1ccccc1Cl)c1ccc2[nH]c(=S)oc2c1,83.0,16.0
COc1cc2c(C#N)c(N(C)CCc3ccc(OC)c(OC)c3)nc(N)c2c(N)n1,68.6,-19.0
CCCn1c(NC(=O)CCC2CCCC2)nc2ccccc21,147.3,20.0
O=C(O)CC1(CC(=O)Nc2ccc(OC(F)(F)F)cc2)CCCC1,93.7,.
CCn1cc(C(=O)NN)c(=O)c2cc(F)c(N3CCCC3)cc21,74.4,-3.0
COc1ccc(C(CNC(=S)NCc2ccco2)N2CCCCC2)cc1 (centres undefined),85.6,8.0
CC1=Nc2ccccc2Sc2c1c(=O)n(-c1ccccc1)c1ccccc21,1.8*,13.0
Cc1cc(Cl)cc(C)c1OCCn1ccnc1,19.0,0.0
N#C/C(=N\Nc1cc(C(=O)O)cc(C(=O)O)c1)C(=O)c1ccccc1,94.2,-3.0
O=C(/C=C(\O)c1ccc(Br)cc1)C(=O)Nc1ccccc1,45.5,.
CCOC(=O)COC1=C(c2ccccc2)C(=O)c2ccccc2C1=O,5.9*,14.0
COc1cc2ccc3c(CCN(C)C)cc(OC)c(OC)c3c2cc1OC,88.7,10.0
CC1(C)SC(c2ccc(C3NC(C(=O)O)C(C)(C)S3)cc2)NC1C(=O)O (centres undefined),91.5,18.0
CN(C)S(=O)(=O)c1ccc2oc3nnc(SCC(=O)C(C)(C)C)n3c2c1,97.4,2.0
Cc1cccc(Cn2nnc3c(=O)[nH]c(C4CCN(C(=O)c5ccccc5F)CC4)nc32)c1,102.9,.
CC(C)(O/N=C(\C(=O)N[C@@H]1C(=O)N2C(C(=O)[O-])=C(C[n+]3ccccc3)CS[C@H]12)c1csc(N)n1)C(=O)O,77.5,.
CCc1oc2ccccc2c1C(=O)CCN1CCCCC1,41.5*,15.0
Cc1ccc(CNC(=O)Cn2sc3nc(C)cc(C)c3c2=O)cc1,86.7,13.0
S=c1[nH]c(-c2ccccc2)cs1,16.3*,-7.0
CNC(=O)NC(=O)C(C)N1CCc2ccccc2C1 (centres undefined),104.3,-3.0
Cc1oc2c(c1C(=O)N1CCC(C)CC1)C(=O)c1ccccc1C2=O,48.8,11.0
COc1cc(/C=C/C(=O)Nc2c3c(nn2C(C)(C)C)CSC3)cc(OC)c1OC,103.7,0.0
CCN(c1ccc2oc3ccccc3c2c1)S(=O)(=O)c1ccc(C#N)cc1,45.5*,-8.0
COC(=O)c1c(OCC(=O)N(Cc2ccccc2)C(C)(C)C)cc(=O)n2c1CCCCC2,94.3,-2.0
C(=Nc1cccnc1)c1c[nH]c2ccccc12,8.3*,-12.0
SMILES,Sa growth inh,Sa helicase inh
COc1ccc(C(c2cc3c(cc2O)OCO3)N2CCOCC2)cc1 (centres undefined),1.8*,7.0
CO/N=C(\C(=O)N[C@@H]1C(=O)N2C(C(=O)[O-])=C(C[N+]3(C)CCCC3)CS[C@H]12)c1csc(N)n1,-0.5*,.
CCn1cc(C(=O)O)c(=O)c2cc(F)c(N3CCN(C(=S)Nc4ccc5c(c4)OCO5)CC3)cc21,0.2*,18.0
CCC(=O)/C=C1/Sc2ccc(C)cc2N1CC,127.4,1.0
CCn1cc(C(=O)O)c(=O)c2cc(F)c(N3CCN(C(=O)c4ccccc4F)CC3)cc21,50.6,14.0
c1ccc(-c2csc3ncnc(NCCCn4ccnc4)c23)cc1,80.7,.
N#Cc1ccc(CSc2nc(-c3cccs3)c3c(c2C(=O)O)CCCC3)cc1,0.1*,15.0
CCCOC(=O)C(N)c1ccccc1 (centres undefined),106.7,0.0
OC1(c2ccccc2F)CCN(CCN2CCCCC2)CC1,95.4,-4.0
O=C(CCN1CCCCC1)c1ccccc1,93.7,2.0
Cc1oc2c(c1C(=O)NC1CCCC1)C(=O)c1ccccc1C2=O,3.9*,10.0
Cc1noc(C)c1CN1CCC(c2nc3ccccc3s2)CC1,86.5,-8.0
N#Cc1c(Cl)nc(Cl)c(Cl)c1Cl,66.1,-3.0
Nc1ccn([C@@H]2O[C@H](CO)[C@@H](O)C2O)c(=O)n1 (some centres undefined),96.1,.
COc1cccc(OCc2nnc(SCc3ccccc3)n2C)c1,3.8*,17.0
Cc1cc(=O)n(-c2nc3ccccc3[nH]2)[nH]1,8.3*!,7.0
CCn1c2ccccc2c2cc(N3C(=O)C=CC3=O)ccc21,3.8*,.
CC(C)Cn1c(=S)[nH]c2scc(-c3cccs3)c2c1=O,8.9*,9.0
O=c1c(-c2ccn(-c3ccccc3)n2)c(O)c2ccccc2n1-c1ccccc1,98.9,-3.0
COCCN1C=C(C(=O)OC)C(c2cccs2)C(C(=O)OC)=C1,98.4,15.0
COC(=O)c1ccc(OC(=O)c2ccc(Br)o2)cc1,104.6,2.0
